Measurements published in the supplement of paper PMC10849652.
About 7,900 targets were measured; listed, in parts, are those with a hit and a random draw of the rest. About 0.6% of all pairs of compound and target were hits. A number with no mark means an inactive call.

Experiments:
Test in all cases: log2 fold change, soluble protein after heating vs DMSO (PISA); higher = thermal stabilisation; K562 cells, 10 uM, 30 min; active = over 0.2 and 3.5 SD of the protein, either way, in both replicates (recomputed)
[1] = compound: COC1=CC=C(C=C1)CN2C=CC3=C2C=C(C=C3)C(=O)NO
How it was run: (§1)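 K562 cells at 2×10^6 cells/mL were exposed to 10 μM compound for 30 min, then aliquots were heated for 3 min across 48°C-58°C, pooled, and extracted in PBS containing 0.5% NP-40 at 4°C. The supernatant after 21,000xg for 90 min was taken as soluble protein and measured by TMTpro 16plex LC-MS/MS with channel sums equalised. Thermal stability is reported relative to control samples, with values from duplicates. Fold changes are given on a log2 scale.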

filanesib = compound: CON(C)C(=O)N1N=C(c2cc(F)ccc2F)S[C@@]1(CCCN)c1ccccc1 [filanesib]
How it was run: as §1

zotarolimus = compound: CO[C@H]1C[C@@H]2CC[C@@H](C)[C@@](O)(O2)C(=O)C(=O)N2CCCC[C@H]2C(=O)O[C@H]([C@H](C)C[C@@H]2CC[C@H](n3cnnn3)[C@H](OC)C2)CC(=O)[C@H](C)/C=C(\C)[C@@H](O)[C@@H](OC)C(=O)[C@H](C)C[C@H](C)/C=C/C=C/C=C/1C [zotarolimus]
How it was run: as §1

idasanutlin = compound: COc1cc(C(=O)O)ccc1NC(=O)[C@@H]1N[C@@H](CC(C)(C)C)[C@](C#N)(c2ccc(Cl)cc2F)[C@H]1c1cccc(Cl)c1F [idasanutlin]
How it was run: as §1

alisertib = compound: COc1cc(Nc2ncc3c(n2)-c2ccc(Cl)cc2C(c2c(F)cccc2OC)=NC3)ccc1C(=O)O [alisertib]
How it was run: as §1

[2] = compound: COc1cc2nc(-c3cc(F)ccc3O)nc(N[C@@H]3CNC[C@H]3C(C)(C)O)c2cc1OC
How it was run: as §1

gefitinib = compound: COc1cc2ncnc(Nc3ccc(F)c(Cl)c3)c2cc1OCCCN1CCOCC1 [gefitinib]
How it was run: as §1

[3] = compound: COc1cccc2cc(-c3nc([C@H]4CC[C@H](C(=O)O)CC4)n4ncnc(N)c34)[nH]c12
How it was run: as §1

lapatinib = compound: CS(=O)(=O)CCNCc1ccc(-c2ccc3ncnc(Nc4ccc(OCc5cccc(F)c5)c(Cl)c4)c3c2)o1 [lapatinib]
How it was run: as §1

pictilisib = compound: CS(=O)(=O)N1CCN(Cc2cc3nc(-c4cccc5[nH]ncc45)nc(N4CCOCC4)c3s2)CC1 [pictilisib]
How it was run: as §1

UniProt Q9BVS4, sequence (Q9BVS4 whole entry, looked up): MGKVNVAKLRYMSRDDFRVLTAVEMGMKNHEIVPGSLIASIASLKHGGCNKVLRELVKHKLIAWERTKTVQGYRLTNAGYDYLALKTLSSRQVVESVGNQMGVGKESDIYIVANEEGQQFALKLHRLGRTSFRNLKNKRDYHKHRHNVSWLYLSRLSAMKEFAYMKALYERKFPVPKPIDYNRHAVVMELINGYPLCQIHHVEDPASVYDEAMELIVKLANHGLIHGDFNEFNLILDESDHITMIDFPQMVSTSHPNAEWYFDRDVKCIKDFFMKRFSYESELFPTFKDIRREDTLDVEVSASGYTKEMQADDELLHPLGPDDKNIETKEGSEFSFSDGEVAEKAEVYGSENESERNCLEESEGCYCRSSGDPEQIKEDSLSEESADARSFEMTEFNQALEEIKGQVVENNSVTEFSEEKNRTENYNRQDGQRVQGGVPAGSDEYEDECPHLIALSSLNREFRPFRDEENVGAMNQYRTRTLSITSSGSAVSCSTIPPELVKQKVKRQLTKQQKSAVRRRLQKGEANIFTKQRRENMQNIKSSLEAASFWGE
UniProt Q8TDY2, sequence (Q8TDY2 whole entry, looked up): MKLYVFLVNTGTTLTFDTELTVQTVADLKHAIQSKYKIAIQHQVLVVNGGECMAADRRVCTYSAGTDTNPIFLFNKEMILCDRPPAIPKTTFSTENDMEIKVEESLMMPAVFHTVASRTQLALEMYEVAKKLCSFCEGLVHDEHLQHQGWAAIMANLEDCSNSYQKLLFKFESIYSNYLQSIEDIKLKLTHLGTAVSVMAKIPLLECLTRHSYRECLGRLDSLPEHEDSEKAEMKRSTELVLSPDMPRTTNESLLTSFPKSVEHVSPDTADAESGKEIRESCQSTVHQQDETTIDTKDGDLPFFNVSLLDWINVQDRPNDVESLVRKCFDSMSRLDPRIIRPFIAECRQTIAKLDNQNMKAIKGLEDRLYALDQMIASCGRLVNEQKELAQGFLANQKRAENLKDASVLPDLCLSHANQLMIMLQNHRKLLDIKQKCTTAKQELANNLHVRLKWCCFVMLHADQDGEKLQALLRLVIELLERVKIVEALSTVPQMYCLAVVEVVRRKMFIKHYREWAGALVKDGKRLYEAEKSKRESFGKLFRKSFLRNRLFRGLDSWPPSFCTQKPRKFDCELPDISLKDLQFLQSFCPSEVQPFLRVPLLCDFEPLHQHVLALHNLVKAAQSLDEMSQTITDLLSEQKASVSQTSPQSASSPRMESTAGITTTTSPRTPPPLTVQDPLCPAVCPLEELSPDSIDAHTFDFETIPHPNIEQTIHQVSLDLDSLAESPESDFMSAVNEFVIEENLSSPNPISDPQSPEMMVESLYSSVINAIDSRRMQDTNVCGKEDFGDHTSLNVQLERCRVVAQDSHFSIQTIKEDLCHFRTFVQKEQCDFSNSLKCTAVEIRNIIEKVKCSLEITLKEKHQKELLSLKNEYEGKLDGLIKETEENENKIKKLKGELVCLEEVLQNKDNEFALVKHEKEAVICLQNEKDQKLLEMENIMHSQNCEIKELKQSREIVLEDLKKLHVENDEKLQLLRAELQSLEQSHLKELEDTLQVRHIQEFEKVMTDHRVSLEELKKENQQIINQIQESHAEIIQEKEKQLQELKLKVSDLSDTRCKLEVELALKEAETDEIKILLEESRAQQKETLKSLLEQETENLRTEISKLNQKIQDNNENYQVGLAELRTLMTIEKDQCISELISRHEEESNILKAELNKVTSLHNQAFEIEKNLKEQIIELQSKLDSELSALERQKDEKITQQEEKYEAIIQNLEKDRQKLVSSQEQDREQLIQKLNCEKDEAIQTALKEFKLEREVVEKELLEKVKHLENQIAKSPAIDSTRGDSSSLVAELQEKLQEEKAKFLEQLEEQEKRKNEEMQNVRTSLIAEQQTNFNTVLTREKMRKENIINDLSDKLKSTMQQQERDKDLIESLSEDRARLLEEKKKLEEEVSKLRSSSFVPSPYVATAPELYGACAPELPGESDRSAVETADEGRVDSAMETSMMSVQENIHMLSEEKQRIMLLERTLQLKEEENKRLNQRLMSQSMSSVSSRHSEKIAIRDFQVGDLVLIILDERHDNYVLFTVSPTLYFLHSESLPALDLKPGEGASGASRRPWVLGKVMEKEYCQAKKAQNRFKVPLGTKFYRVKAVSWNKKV
UniProt Q96EE3, sequence (Q96EE3 whole entry, looked up): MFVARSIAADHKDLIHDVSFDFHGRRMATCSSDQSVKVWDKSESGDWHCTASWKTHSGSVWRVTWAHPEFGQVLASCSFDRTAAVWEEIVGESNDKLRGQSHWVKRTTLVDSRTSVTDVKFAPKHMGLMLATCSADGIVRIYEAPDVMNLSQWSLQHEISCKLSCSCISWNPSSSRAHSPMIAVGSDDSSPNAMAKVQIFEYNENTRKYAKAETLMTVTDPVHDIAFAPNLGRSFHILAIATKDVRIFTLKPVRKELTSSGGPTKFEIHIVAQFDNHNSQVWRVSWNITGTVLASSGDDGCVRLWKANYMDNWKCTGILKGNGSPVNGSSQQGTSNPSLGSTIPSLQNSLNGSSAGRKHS
UniProt Q9NQG5, sequence (Q9NQG5 whole entry, looked up): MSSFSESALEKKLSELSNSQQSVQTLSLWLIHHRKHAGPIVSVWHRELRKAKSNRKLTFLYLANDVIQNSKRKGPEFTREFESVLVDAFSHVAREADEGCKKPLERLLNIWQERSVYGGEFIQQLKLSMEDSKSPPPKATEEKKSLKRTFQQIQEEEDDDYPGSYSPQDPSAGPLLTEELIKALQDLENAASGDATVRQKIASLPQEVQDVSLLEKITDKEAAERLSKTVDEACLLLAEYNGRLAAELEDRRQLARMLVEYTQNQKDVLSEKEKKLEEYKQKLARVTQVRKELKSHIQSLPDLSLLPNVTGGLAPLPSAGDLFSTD

Target | log2 fold change [1] | log2 fold change (filanesib) | log2 fold change (zotarolimus) | log2 fold change (idasanutlin) | log2 fold change (alisertib) | log2 fold change [2] | log2 fold change (gefitinib) | log2 fold change [3] | log2 fold change (lapatinib) | log2 fold change (pictilisib)
RIOK2 (UniProt Q9BVS4) | -0.039 | 0.064 | -0.017 | 0.01 | -0.025 | 0.074 | -0.101 | -0.057 | 0.08 | 0.049
SEH1L isoform 1 (UniProt Q96EE3) | -0.004 | 0.012 | -0.03 | -0.014 | -0.024 | 0.025 | 0.015 | 0.038 | -0.045 | 0.017
RPS20 isoform 2 (UniProt P60866) | -0.086 | 0.085 | 0.019 | 0.047 | -0.018 | -0.015 | -0.036 | -0.157 | 0.108 | -0.006
RB1CC1 (UniProt Q8TDY2) | 0.435 (active) | -0.079 | 0.014 | -0.002 | -0.112 | 0.182 | -0.042 | -0.049 | 0.181 | 0.083
RPS25 (UniProt P62851) | 0.006 | 0.145 | -0.015 | 0.061 | -0.143 | -0.038 | -0.022 | -0.198 | 0.038 | -0.08
RPRD1B (UniProt Q9NQG5) | 0.014 | 0.022 | -0.018 | -0.031 | -0.011 | 0.106 | 0.037 | 0.061 | -0.004 | 0.019
